Source: PubChem (National Center for Advancing Translational Sciences (NCATS))
NPR1 antag = Natriuretic polypeptide receptor (hNpr1) antagonism - Primary qHTS; Atrial natriuretic peptide receptor 1 (Homo sapiens), P16066; HEK293 hNpr1 GloSensor cGMP, ANP-stimulated luminescence; Potency, µM (highest dose often 46.3 µM), without a hit: at the top dose activity change, negative = inhibition, most hits filed as inhibitors; 1.6% of 76,000 active; AID 1347048, 2019; calls by dose curve; further: on the % scale 0 is the no-effect control and ±100 the full control effect; nearly all actives have a fitted effect of over 60% in size
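HEK293 cells stably expressing human Npr1 and cGMP GloSensor pGS-40F, loaded 2 h with 2% GloSensor reagent, given compound 30 min at room temperature. Luminescence read before and 20 min after 0.1 nM hNppA.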
HEK cytotox = Cytotoxic Profiling in HEK 293 Cell Line of Diverse Libraries Using Quantitative High-Throughput Screening; HEK 293 viability, ATP luminescence (CellTiter-Glo), 48-72 h; Potency, µM (series often up to 115 µM), inactives show top-dose activity change, negative = cytotoxicity, usual class: inhibitors; 6.6% of 94,000 active; AID 1345083, 2018; further: on the % scale 0 is the no-effect control and ±100 the full control effect; nearly all actives have a fitted effect of over 60% in size
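Cytotoxicity was scored by loss of ATP-coupled luminescence (CellTiter-Glo) in HEK 293 cells. Compound treatment ran 48 or 72 hr at 37 degree Celsius, 5% CO2, 95% humidity.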
FLuc inh-1 = Firefly luciferase inhibition profiling of diverse chemical library using quantitative high-throughput screening | 2.5% of 76,000 active | Potency, µM (series often up to 115 µM), hits mostly inhibitors | purified P. pyralis luciferase, luminescence, biochemical | AID 1347043, 2019; further: on the % scale 0 is the no-effect control and ±100 the full control effect; nearly all actives have a fitted effect of over 65% in size
Target sequence (P08659 whole entry, looked up): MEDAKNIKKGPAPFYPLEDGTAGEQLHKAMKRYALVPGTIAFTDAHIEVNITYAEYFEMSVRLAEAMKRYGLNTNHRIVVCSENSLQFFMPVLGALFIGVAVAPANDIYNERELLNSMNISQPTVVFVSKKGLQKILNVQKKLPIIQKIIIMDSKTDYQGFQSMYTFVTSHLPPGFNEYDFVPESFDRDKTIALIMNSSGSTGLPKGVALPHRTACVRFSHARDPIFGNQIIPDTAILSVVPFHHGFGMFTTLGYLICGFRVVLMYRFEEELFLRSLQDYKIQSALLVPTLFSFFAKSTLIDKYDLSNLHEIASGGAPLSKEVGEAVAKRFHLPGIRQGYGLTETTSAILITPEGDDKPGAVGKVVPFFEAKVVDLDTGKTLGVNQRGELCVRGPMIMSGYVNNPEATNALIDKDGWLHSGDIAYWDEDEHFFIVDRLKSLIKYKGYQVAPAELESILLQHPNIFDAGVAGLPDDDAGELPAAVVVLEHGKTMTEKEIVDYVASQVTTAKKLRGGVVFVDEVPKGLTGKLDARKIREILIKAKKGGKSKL
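Purified 10nM P. pyralis luciferase with 10uM D-luciferin and 10uM ATP in 50mM Tris acetate pH 7.5, 10mM Mg acetate, 0.01% Tween-20, 0.05% BSA. qHTS titration; luminescence read by CCD imager.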
3T3 cytotox = Cytotoxic Profiling in NIH 3T3 Cell Line of Diverse Libraries Using Quantitative High-Throughput Screening. NIH 3T3 viability, CellTiter-Glo ATP luminescence, 48-72 h. Potency, µM (series often up to 96.7 µM), for the others: top-dose activity change, negative = cytotoxicity, most hits filed as inhibitors. 4.3% of 94,000 active; further: on the % scale 0 is the no-effect control and ±100 the full control effect; nearly all actives have a fitted effect of over 55% in size
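Mouse fibroblast NIH 3T3 cells, 400 per well, received compound via pintool and were incubated for 48 or 72 hr prior to CellTiter-Glo ATP luminescence measurement.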
FLuc SDR no ATP = Firefly luciferase (FLuc-C-HiBiT) SDR gain of signal screen - without ATP. shares compounds with FLuc inh-1. Purified FLuc-C-HiBiT, Nano-Glo HiBiT luminescence, no ATP. Potency, µM (doses to about 32.7 µM), for inactives: at the highest dose activation (signal gain), hits mostly activators. 7.8% of 1,300 active; further: nearly all actives have a fitted effect of over 55% in size
FLuc SDR ATP = Firefly luciferase (FLuc-C-HiBiT) SDR gain of signal screen - plus ATP | 8.7% of 1,300 active | Potency, µM (series often up to 32.7 µM), inactives show at the highest dose activation (gain of signal), most hits filed as activators | shares compounds with FLuc inh-1 | purified FLuc-C-HiBiT + ATP, HiBiT complementation luminescence;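 further: signal reports ligand binding via conformational change of the enzyme rather than luciferase catalysis; % of control where 0% means no effect; nearly all actives have a fitted effect of over 55% in size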
FLuc inh-2 = Firefly luciferase (FLuc-C-HiBiT) enzymatic inhibition screen - Functional assay; shares compounds with FLuc inh-1; purified FLuc-C-HiBiT enzyme, luciferin luminescence; Potency, µM (highest dose often 32.7 µM), inactives show top-dose activity change, negative = inhibition, hits mostly inhibitors; 42% of 1,300 active; AID 1963320, 2024; further: on the % scale 0 is the no-effect control and ±100 the full control effect; nearly all actives have a fitted effect of over 70% in size
Numbers without * were called inactive; i = inactive; ? = inconclusive; nt = no result given; [ ] = another dose, or the depositor's remark. Shown are actives, neighbours in structure and some others; about 11% of the full set was active somewhere. Unless noted, the call rests on the fitted dose curve; in most records, active means well fitted curve in the direction sought with a large enough effect; inconclusive means small, poorly fitted or top-dose-only effect, or another doubt; inactive means no such curve, though single readings can be large; an effect the other way counts as inactive or inconclusive. Potency means the concentration at half of the fitted maximal effect.

SMILES	NPR1 antag	HEK cytotox	FLuc inh-1	3T3 cytotox	FLuc SDR no ATP	FLuc SDR ATP	FLuc inh-2
Cc1cc(=O)n(CC(=O)Nc2cccc(C)c2C)c(N(C)Cc2ccccc2)n1	-17%	?	i	?	nt	nt	nt
Cc1cccc(OCCc2noc(C3CN(C(=O)Nc4ccc5c(c4)OCCO5)C3)n2)c1	?	?	3.5µM*	?	?	20%	7µM*
Cn1nc(C2CCCC2)cc1NC(=O)c1ccccc1	nt	i	nt	-10%[138 µM]	nt	nt	nt
C[S+](=O)([O-])N1CCC(Cn2ccc3c(N4CCOCC4)nc(-c4ccccc4F)cc32)CC1	-7%	?	i	-33%	nt	nt	nt
COCC1CN(Cc2cccc(OC(F)(F)F)c2)CC12CCNCC2 (stereo unspecified)	-6%	?	i	?	nt	nt	nt
c1cncc(COc2cc3c(cn2)NCCN(Cc2ccsc2)C3)c1	-10%[70.6 µM]	?	i	-26%[138 µM]	nt	nt	nt
C#CCNC(=O)c1nc(-c2ccccc2OC)c2ccccn12	nt	-4%	nt	-17%	nt	nt	nt
O=C(Nc1cccc(F)c1)Nc1cccc(-c2ccc(N3CCCCC3)nn2)c1	7.9µM*	?	0.4µM*	32µM*	9.9µM*	?	0.99µM*
CCOc1ccc(C(=O)N2CCCC3(C2)NC(=O)N(Cc2cccc(Cl)c2)C3=O)cc1 (stereo unspecified)	2%	?	i	-27%	nt	nt	nt
Cc1ccccc1CCNC(=O)c1ccc2c(c1)nc1n2CCOC1	nt	nt	nt	nt	12µM*	?	5µM*
CN1CCc2nc(N3CCN(CC4CCCCC4)CC3)sc2C1	0%	?	i	?	nt	nt	nt
CN(C)C(=O)N1CCN(C(=O)c2nc3cccnc3n(C3CC3)c2=O)CC1	nt	-28%	nt	-23%	nt	nt	nt
CCCNC(=O)C1C(c2cccc(NC(=O)c3ccc(C)cc3)c2)OC(=O)N1Cc1ccc(C)cc1 (stereo unspecified)	?	?	8.9µM*	?	16%	4.4µM*	4.4µM*
CSCc1nc(-c2ccncc2)nn1Cc1ccc2c(c1)OCO2	11µM*	?	4.5µM*	?	10%	19%	-13%
CC1(C)[C@H]2CC[C@@H](CNC(=O)c3ccccn3)[C@@H]1C2	2%[70.6 µM]	?	i	?	nt	nt	nt
O=C(Nc1cccc(-c2nc3ccccc3s2)c1)N1CCC(O)C1 (stereo unspecified)	nt	nt	nt	nt	?	?	8.8µM*
O=C(Nc1c(C(=O)O)oc2ccccc12)c1ccc(C(F)(F)F)cc1	nt	nt	nt	nt	15%	9%	9.9µM*
CC(C)Oc1cccc(-c2cccc(COc3ccc4c(cnn4CC[S+](C)(=O)[O-])c3)c2)c1	?	28µM*	6.3µM*	?	13%	12%	?
COc1cc(=O)n2c(c1C(=O)Nc1ccc(C#N)cc1)CCCC2	1%	10%	i	i	nt	nt	nt
CCC(C(=O)N1CCN(c2cc(-c3cccs3)[nH]n2)CC1)c1ccccc1 (stereo unspecified)	-21%	?	i	?	nt	nt	nt
Cc1ccc(-n2ncc3c(N4CCCC(C)C4)ncnc32)cc1C (stereo unspecified)	nt	nt	nt	nt	3.5µM*	1.2µM*	0.16µM*
Cn1nccc1C(O)c1cc2n(n1)CCN(Cc1nc(C3CC3)no1)C2 (stereo unspecified)	0%	0%	i	-15%	nt	nt	nt
CN1CCN(c2ccc(-c3cccc(N)c3)nn2)CC1	?	-1%	11µM*	i	30%	?	6.2µM*
Cc1ccc(-c2cccc(CN3CCCC(NC(=O)C(C)(C)C)C3)c2)cc1Cl (stereo unspecified)	nt	?	nt	-26%	nt	nt	nt
COc1ccccc1CC(=O)NC1CCN(c2cc(C(F)(F)F)nc(C)n2)CC1	-16%	-14%	i	-29%	nt	nt	nt
SMILES	NPR1 antag	HEK cytotox	FLuc inh-1	3T3 cytotox	FLuc SDR no ATP	FLuc SDR ATP	FLuc inh-2
O=C(NC1CC1)c1ccccc1OC1CN(C2CCC2)C1	-9%	-22%	i	-7%	nt	nt	nt
O=C(COc1ccc(Cl)cc1)Nc1ccc(-c2nc3ccccc3s2)c(O)c1	nt	nt	nt	nt	15%	11%	1%
CC(C)NC(=O)N[C@H]1C[C@@H](Cc2cc(CN(C)c3ccccc3)on2)C1(C)C	-24%[70.6 µM]	?	i	?	nt	nt	nt
O=C(NCc1cccs1)C1CCN(C(=O)c2ncn3c2COC(c2ccccc2)C3)CC1 (stereo unspecified)	-15%	4%	6.3µM*	-2%	13%	2.2µM*	2.5µM*
CCc1nc2c(c(-c3ccc(O)cc3)n1)CN(Cc1ccccc1)CC2	-3%[70.6 µM]	?	i	?	nt	nt	nt
CC(C)CCN1C(=O)CC[C@]2(C(=O)N(C)Cc3ccco3)CCCC[C@@H]12	-5%	?	i	-28%	nt	nt	nt
Cc1ccc(-c2cc3c(=O)n(CCNC(=O)c4ccoc4)ccn3n2)cc1C	-12%	?	7.1µM*	?	25%	17%	?
CCN1CCN(c2csc3ccc(Cl)cc3c2=O)CC1	nt	nt	nt	nt	21%	15%	?
O=C(Nc1ccc2oc(-c3ccccc3F)nc2c1)c1ccccc1Cl	nt	nt	nt	nt	20%	17%	?
CNC(=O)c1cc(C2CC2)nc2c1c(C1CCN(C(=O)COC)CC1)nn2C	nt	i	nt	-5%	nt	nt	nt
O=C(CCc1c[nH]c2ccccc12)N1CCC(Cc2nc(-c3ccncc3)n[nH]2)CC1	nt	-29%	nt	?	nt	nt	nt
CSc1ccc2cc(CN3CCCC(O)C3)c(-c3ccc(Cl)cc3)nc2c1 (stereo unspecified)	-3%	?	i	?	nt	nt	nt
